Among the test systems are K-562 leukemia; MALME-3M melanoma; MDA-MB-231 breast; SF-268 CNS; SF-295 CNS; SF-539 CNS; M14 melanoma; HCT-15 colon; UACC-257 melanoma.
Holding throughout (assay): NCI-60 one-dose screen, 48 h (100 = growth as untreated, 0 = no growth, -100 = all killed)
Common to all, as to conditions: 10 µM

Compounds without any hit were thinned out: in the full panel of roughly 83,000, 20% have a hit.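 For each line, cells grew in 96-well plates with the test compound present at a single concentration for 48 hours.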 A number with no mark means an inactive call. The source made the active and inactive calls. The calls were made as follows: active = growth percent below 10; inactive = the rest.

With `Clc1nc(Cl)c2c(ncn2C/C=C\Cn2cnc3c(Cl)nc(Cl)nc32)n1`, the growth in the experiment on K-562 leukemia was -20.6% (active); with MALME-3M melanoma it was -84.8% (active); in the experiment on MDA-MB-231 breast it was -100% (active); with SF-268 CNS, 6.36% (active); with SF-295 CNS, -10.7% (active); with SF-539 CNS it was -71.6% (active). In addition, the growth in the experiment on M14 melanoma is -10.5% (active); in the experiment on HCT-15 colon, -85.4% (active).

Turning to `CCN(CC)CCCC(C)Nc1nc(-c2ccc(OC)cc2)nc2cc(Cl)ccc12` (stereo unspecified), the growth is 44.3% with K-562 leukemia; 79.2% in the experiment on MALME-3M melanoma; 28.9% in the experiment on MDA-MB-231 breast; 60.1% with SF-268 CNS; 89.7% with SF-295 CNS; 62% in the experiment on SF-539 CNS. The results for the growth in the experiment with UACC-257 melanoma, with M14 melanoma and in the experiment with HCT-15 colon were 46%, -29% (active) and 49.9%, respectively.

Turning to `ClCCOCCn1cnc2c(Cl)nc(Cl)nc21`, the growth in the experiment with K-562 leukemia was 28.2%; in the experiment on MALME-3M melanoma it was 112%; in the experiment with MDA-MB-231 breast, 58.2%; in the experiment with SF-268 CNS it was 45.3%; in the experiment with SF-295 CNS, 70.2%; with SF-539 CNS it was 96.8%. Also, the growth in the experiment with UACC-257 melanoma is 59.9%; in the experiment with HCT-15 colon, 18.4%.

As to `COc1ccc2nc3cc(Cl)ccc3c(NCCNCC(C)O)c2c1` (stereo unspecified), the growth with K-562 leukemia was 2.47% (active); in the experiment on MALME-3M melanoma, 44.4%; in the experiment with MDA-MB-231 breast, 34.3%; in the experiment on SF-268 CNS it was 36%; in the experiment on SF-295 CNS it was 35.1%; in the experiment with SF-539 CNS it was 26.2%. The growth in the experiment with UACC-257 melanoma was 30.2%; with M14 melanoma it was 43.3%; with HCT-15 colon, 19.4%.

Regarding `CC1(O)CCC2CC3OC3(C)CCC3OC3(C)CCC1C2(C)C` (stereo unspecified), the growth in the experiment on K-562 leukemia was 113%; in the experiment with MALME-3M melanoma, 110%; in the experiment on MDA-MB-231 breast, 102%; in the experiment with SF-268 CNS, 107%; in the experiment with SF-295 CNS, 89.6%; in the experiment with SF-539 CNS, 119%. In addition, the growth was 103% in the experiment on M14 melanoma and 105% in the experiment on HCT-15 colon.

Take `CCN(CC)CCC(CNc1c(C)cnc2cc(Cl)ccc12)c1ccc(Cl)c(Cl)c1` (stereo unspecified): the growth in the experiment with K-562 leukemia was 1.52% (active); with MALME-3M melanoma it was -52% (active); with MDA-MB-231 breast it was 25.5%; with SF-268 CNS it was 71.8%; with SF-295 CNS it was 65.4%; in the experiment on SF-539 CNS it was 20.9%. The growth with UACC-257 melanoma was -49.6% (active); with M14 melanoma, -64.5% (active); with HCT-15 colon it was 32.3%.

Take `COc1ccc2c(c1)[n+]([O-])c(C#N)c(NC(=O)c1ccco1)[n+]2[O-]`: the growth was 92.8% in the experiment with K-562 leukemia; 103% in the experiment with MALME-3M melanoma; 92.3% with MDA-MB-231 breast; 107% with SF-268 CNS; 99.9% in the experiment with SF-295 CNS; 107% in the experiment with SF-539 CNS. The results for the growth in the experiment with M14 melanoma and in the experiment on HCT-15 colon were 104% and 99%, respectively.

For `O=C(C[n+]1ccccc1)c1ccc2ccccc2c1`, the growth in the experiment on K-562 leukemia was 86.6%; in the experiment on MALME-3M melanoma it was 92.4%; with MDA-MB-231 breast it was 95.2%; in the experiment on SF-268 CNS, 103%; in the experiment on SF-295 CNS, 88.2%; in the experiment on SF-539 CNS it was 97.3%. Moreover, the growth in the experiment on UACC-257 melanoma is 92.6%; with M14 melanoma it was 94%; with HCT-15 colon, 109%.

Regarding `O=C(CC(c1ccccc1)N1CCOCC1)c1ccccc1` (stereo unspecified), the growth is 27.9% in the experiment on K-562 leukemia; 87.6% in the experiment with MALME-3M melanoma; 98.6% in the experiment with MDA-MB-231 breast; 91.8% with SF-268 CNS; 94.9% in the experiment with SF-295 CNS; 97.5% with SF-539 CNS. Further, the growth in the experiment on UACC-257 melanoma was 80.5%; in the experiment on M14 melanoma it was 95.8%; in the experiment with HCT-15 colon, 92.2%.

On to `COc1ccc(NC(=O)Cc2nc3nc4sc(C)c(C)c4c(=O)n3[nH]2)cc1`, for which the growth is 109% with K-562 leukemia; 89.2% in the experiment with MALME-3M melanoma; 108% with MDA-MB-231 breast; 109% with SF-268 CNS; 91.3% in the experiment with SF-295 CNS; 103% in the experiment on SF-539 CNS. Besides, the growth in the experiment on UACC-257 melanoma was 101%; in the experiment on M14 melanoma it was 103%; in the experiment with HCT-15 colon it was 99.7%.

As to `O=C(CC(C(=O)c1ccccc1)N1CCOCC1)c1ccccc1` (stereo unspecified), the growth with K-562 leukemia is 40.5%; in the experiment with MALME-3M melanoma, 101%; with MDA-MB-231 breast, 92.7%; with SF-268 CNS it was 97.6%; in the experiment with SF-295 CNS, 92.9%; with SF-539 CNS it was 96.7%. Further, the growth in the experiment on UACC-257 melanoma is 93.8%; with M14 melanoma it was 101%; in the experiment with HCT-15 colon, 85%.

Consider `CCCCCCCCCCCCC1C/C=C\CCCC(=O)O1` (stereo unspecified), for which the growth in the experiment on K-562 leukemia was 101%; in the experiment with MALME-3M melanoma it was 107%; with MDA-MB-231 breast, 119%; in the experiment on SF-268 CNS, 103%; in the experiment with SF-295 CNS it was 103%; with SF-539 CNS, 107%. Moreover, the growth is 118% in the experiment with UACC-257 melanoma, 100% in the experiment with M14 melanoma and 97.2% in the experiment on HCT-15 colon.

Turning to `CN(C)CC(O)c1ccc2cc(Br)c3ccccc3c2c1` (stereo unspecified), the growth was 24.7% in the experiment on K-562 leukemia; 97.1% with MALME-3M melanoma; 16.8% in the experiment with MDA-MB-231 breast; 58.5% in the experiment with SF-268 CNS; 75.6% in the experiment with SF-295 CNS; 65.9% with SF-539 CNS. For the same compound, the growth was 99.2% in the experiment on UACC-257 melanoma, 47.2% in the experiment with M14 melanoma and 53.7% in the experiment with HCT-15 colon.

`CCC1(C(C)C)NC(=O)NC1=O` (stereo unspecified): the growth in the experiment on K-562 leukemia was 88.3%; in the experiment with MALME-3M melanoma it was 104%; in the experiment with MDA-MB-231 breast it was 100%; in the experiment with SF-268 CNS, 102%; with SF-295 CNS it was 97.6%; with SF-539 CNS it was 101%. The values for the growth in the experiment on UACC-257 melanoma, in the experiment with M14 melanoma and in the experiment with HCT-15 colon were 92.4%, 107% and 105%, respectively.

For `COC(=O)C(=C\c1ccc2c(c1)OCO2)/C(=C/c1ccc2c(c1)OCO2)C(=O)OC`, the growth was 108% in the experiment with K-562 leukemia; 101% in the experiment with MALME-3M melanoma; 107% in the experiment with MDA-MB-231 breast; 96% in the experiment with SF-268 CNS; 95.3% with SF-295 CNS; 96.1% in the experiment on SF-539 CNS. Further, the growth was 108% with UACC-257 melanoma, 99.4% in the experiment on M14 melanoma and 97.8% with HCT-15 colon.
